Structures can show the parent of a compound that is named as a salt.
Each compound was assayed on HeLa (assay: nuclear count per well, robust Z-score vs DMSO; higher = more cells (less toxicity)). Conditions: 10 µM; 6 h.
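Further: Hoechst-stained nuclei counted by automated confocal imaging of four fields per well in 384-well plates, with the robust Z-score based on the per-plate DMSO median and robust SD.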

Row | SMILES | nuclear count per well
1 | CC1=C(CC(=O)O)c2cc(F)ccc2/C1=C\c1ccc([S+](C)[O-])cc1 (stereo unspecified) [Sulindac] | -0.07
2 | CC(C)C[C@H](NC(=O)[C@@H](O)[C@H](N)Cc1ccccc1)C(=O)O [Bestatin] | 0.0358
3 | COc1cc(Br)c(Nc2nc(-c3c(C)nc4ncccn34)cs2)c(Br)c1 | -2.28
4 | CC(O)(P(=O)(O)O)P(=O)(O)O [Etidronate Disodium] | -0.519
5 | COc1nc(N)nc2c1ncn2[C@@H]1O[C@H](CO)[C@@H](O)[C@@H]1O [Nelarabine] | -0.434
6 | C[C@H]1CC[C@@]2(OC1)O[C@H]1C[C@H]3[C@@H]4CC[C@@H]5C[C@@H](O[C@@H]6O[C@H](CO)[C@H](O)[C@H](O)[C@H]6O[C@@H]6O[C@H](CO)[C@@H](O)[C@H](O)[C@H]6O)CC[C@]5(C)[C@H]4CC[C@]3(C)[C@H]1[C@@H]2C [Timosaponin A-III] | 0.239
7 | CCN(CCO)CCCC(C)Nc1ccnc2cc(Cl)ccc12 (stereo unspecified) [Hydroxychloroquine Sulfate] | -1.11
8 | Cc1cccc(Nc2nc(-c3ccncc3)cs2)c1 | -0.258
9 | CCCCCC(=O)/C=C/C=C\CCCCCCCC(=O)O [13-Keto-octadeca-9Z,11E-dienoic acid] | -0.0617
10 | NC(=S)NCCC[C@H](N)C(=O)O [Thiocitrulline [L-Thiocitrulline]] | 0.416
11 | Cc1c(-c2ccccc2)oc2c(C(=O)OCCN3CCCCC3)cccc2c1=O | -0.575
12 | CN(C)CCC(c1ccc(Br)cc1)c1ccccn1 (stereo unspecified) [Brompheniramine Maleate] | 0.606
13 | Cc1c2oc3c(C)ccc(C(=O)N[C@@H]4C(=O)N[C@H](C(C)C)C(=O)N5CCC[C@H]5C(=O)N(C)CC(=O)N(C)[C@@H](C(C)C)C(=O)O[C@@H]4C)c3nc-2c(C(=O)N[C@@H]2C(=O)N[C@H](C(C)C)C(=O)N3CCC[C@H]3C(=O)N(C)CC(=O)N(C)[C@@H](C(C)C)C(=O)O[C@@H]2C)c(N)c1=O [Actinomycin D] | -9.21
14 | CC[C@@H]([C@H](C)O)n1ncn(-c2ccc(N3CCN(c4ccc(OC[C@@H]5CO[C@@](Cn6cncn6)(c6ccc(F)cc6F)C5)cc4)CC3)cc2)c1=O [Posaconazole] | -0.000264
15 | c1ccc(-c2ccc(CNc3nc(-c4ccccn4)nnc3-c3ccccc3)cc2)cc1 | -1.94
16 | O=C1CN2Cc3c(ccc(Cl)c3Cl)N=C2N1 [Anagrelide] | 0.771

Row | SMILES | nuclear count per well
17 | C[C@H](N)[C@H](O)c1cccc(O)c1 [Metaraminol Bitartrate] | -0.63
18 | COc1cc2c3cc1Oc1c(OC)c(OC)cc4c1[C@@H](Cc1ccc(OC(=O)c5ccc([N+](=O)[O-])cc5)c(c1)Oc1ccc(cc1)C[C@@H]3N(C)CC2)N(C)CC4 | 1.12
19 | O=C(CCCN1CC=C(n2c(=O)[nH]c3ccccc32)CC1)c1ccc(F)cc1 [Droperidol] | 0.035
20 | CC(=O)NC[C@H]1CN(c2ccc(N3CCOCC3)c(F)c2)C(=O)O1 [Linezolid] | 0.483
21 | CC(=Cc1ccc(C(=O)O)cc1)c1ccc2c(c1)C(C)(C)CCC2(C)C | -0.374
22 | CC(C)NC[C@H](O)COc1cccc2ccccc12 [(S)-(-)-propranolol HCl] | 0.409
23 | c1ccc2c(c1)CCCC2C1=NCCN1 (stereo unspecified) | 0.0582
24 | CC(C)c1c(C(=O)Nc2ccccc2)c(-c2ccccc2)c(-c2ccc(F)cc2)n1CC[C@@H](O)C[C@@H](O)CC(=O)O [Atorvastatin hemicalcium salt] | -2.21
25 | CCCCCCc1ccc(O)cc1O [Hexylresorcinol] | -0.222
26 | CC(C)CCC[C@@H](C)[C@H]1CC[C@H]2[C@@H]3C(=O)C=C4C[C@@H](O)CC[C@]4(C)[C@H]3CC[C@]12C [7-Ketocholesterol] | -0.193
27 | NC(=O)Cc1cccc(C(=O)c2ccccc2)c1N [Nepafenac] | -0.0527
28 | Cn1c(=O)c2[nH]cnc2n(C)c1=O [Aminophylline] | -0.0199
29 | Cc1ccc(O)c([C@H](CCN(C(C)C)C(C)C)c2ccccc2)c1 [Tolterodine Tartrate] | 0.854
30 | C[C@@H]1C/C=C/C=C/C=C/C=C/[C@H](O[C@@H]2O[C@H](C)[C@@H](O)[C@H](N)[C@@H]2O)C[C@@H]2O[C@](O)(C[C@@H](O)C[C@H]3O[C@@H]3/C=C/C(=O)O1)C[C@H](O)[C@H]2C(=O)O [Natamycin] | 0.636
31 | CC(=O)CCCCn1c(=O)c2c(ncn2C)n(C)c1=O [Pentoxifylline] | 0.675

From the supplement of paper PMC9844399
